Source: PubChem BioAssay (Broad Institute)
Shown is part of a subset that was picked to be rich in hits.
C diff HTS – inhibitors of Clostridium difficile growth. Clostridium difficile clinical isolate growth, OD600, 24 h; active compounds read low. growth activity, negative = inhibition, % at 16 µg/mL (by protocol). 86,000 tested, 0.25% active. AID 1259249;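 active = mean growth activity at or below -80% and every replicate also at or below -80%; inconclusive = mean at or below -80% but some replicate above -80%; inactive = mean growth activity above -80%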
T cruzi growth-1 – inhibitors of T. cruzi proliferation; T. cruzi beta-gal in NIH3T3, GalScreen luminescence, 90 h; inhibition, % at 8.34 µM; 77,000 tested, 5.9% active;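 active = mean inhibition above about 93%, with at least 55% of replicates each passing it, limit read from the data, passing the limit was not always enough; inconclusive = only one of those two conditions holds; inactive = neither condition holds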
T cruzi growth-2 – blocks T. cruzi growth in NIH3T3 host cells; shares compounds with T cruzi growth-1; T. cruzi beta-gal in NIH3T3, GalScreen luminescence, 90 h; inhibition, % at 8.35 µM; 5,600 tested, 72% active;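 active = mean replicate inhibition above about 95% and at least 55% of replicates individually reaching it, limit read from the data; inconclusive = only one of the two criteria is met; inactive = neither criterion is met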
T cruzi growth-3 – inhibitors of T. cruzi proliferation | shares compounds with T cruzi growth-1 | inhibition, % at 2.09 µM | 5,600 tested, 21% active | T. cruzi beta-gal in NIH3T3, GalScreen luminescence, 90 h;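 active = mean inhibition above about 95%, with at least 55% of replicates also reaching it, limit read from the data; inconclusive = meets just one of the two conditions; inactive = meets neither condition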
3T3 cytotox – cytotoxicity in mouse NIH/3T3 fibroblasts | shares compounds with T cruzi growth-1 | NIH/3T3 viability, CellTiter-Glo ATP luminescence, 90 h | cytotoxicity (signal decrease), % at 8.35 µM | 5,600 tested, 14% active | AID 651742;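 active = mean signal decrease across replicates above about 35% based on untreated-well scatter, with enough replicates individually passing, limit read from the data; inconclusive = no rule stated though some were filed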
3T3 cytotox 2 – NIH/3T3 (mouse) viability loss; shares compounds with T cruzi growth-1; NIH/3T3 viability, CellTiter-Glo ATP luminescence, 90 h; inhibition, % at 24.9 µM; 5,600 tested, 56% active; AID 651744;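 active = mean loss of cell viability signal at or above a set limit, and enough replicates individually reaching it; inconclusive = meets only the mean limit or only the replicate share; inactive = meets neither condition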
Each line names hits and unclear results; the compound was inactive in the other large screens (follow-up assays come after a bar, where shown).

C[C@@H]1CN([C@@H](C)CO)S(=O)(=O)c2ccc(-c3ccncc3)cc2O[C@H]1CN(C)C(=O)c1cccc(F)c1	T cruzi growth-1 111 | T cruzi growth-2 96 | T cruzi growth-3 inactive | 3T3 cytotox inactive | 3T3 cytotox 2 25
Cc1ccc(S(=O)(=O)N(C)C[C@H]2Oc3cc(C#Cc4ccccc4)ccc3S(=O)(=O)N([C@@H](C)CO)C[C@@H]2C)cc1	none (no result: T cruzi growth-1)
C[C@@H]1CN([C@@H](C)CO)C(=O)c2cc(NS(=O)(=O)c3ccc(F)cc3)ccc2O[C@@H](C)CCCCO[C@@H]1CN(C)C(=O)Nc1cccc2ccccc12	T cruzi growth-1 101 | T cruzi growth-2 104 | T cruzi growth-3 inactive | 3T3 cytotox inactive | 3T3 cytotox 2 inactive
C[C@@H]1CN([C@@H](C)CO)C(=O)c2cc(NS(=O)(=O)c3ccc(F)cc3)ccc2O[C@@H]1CN(C)C(=O)Nc1ccccc1	none
O=C(C[C@@H]1CC[C@H](NC(=O)Nc2ccc(C(F)(F)F)cc2)[C@H](CO)O1)NCc1cccc(F)c1	none
O=C(C[C@H]1CC[C@@H]2[C@H](COC[C@@H](O)CN2C(=O)Nc2cc(Cl)cc(Cl)c2)O1)N1CCOCC1	none
Cc1ccc(S(=O)(=O)N(C)C[C@H]2Oc3cc(C#Cc4ccccc4)ccc3S(=O)(=O)N([C@H](C)CO)C[C@H]2C)cc1	none (no result: T cruzi growth-1)
N#C[C@H]1[C@H](c2ccc(C#Cc3ccccc3F)cc2)[C@@H](CO)N1C(=O)C1CC1	T cruzi growth-1 102.0 | T cruzi growth-2 100.0 | T cruzi growth-3 100.4 | 3T3 cytotox inactive | 3T3 cytotox 2 inactive
C[C@@H]1CCCCO[C@H](CN(C)S(=O)(=O)c2ccc(Cl)cc2)[C@@H](C)CN([C@@H](C)CO)C(=O)c2cc(NC(=O)Nc3ccc4c(c3)OCO4)ccc2O1	T cruzi growth-1 102.7 | T cruzi growth-2 108.0 | T cruzi growth-3 103.7 | 3T3 cytotox inactive | 3T3 cytotox 2 inactive
C[C@@H]1CN([C@@H](C)CO)C(=O)Cc2cc(NS(=O)(=O)c3ccc(Cl)cc3)ccc2O[C@H]1CN(C)Cc1ccncc1	none
C[C@H](CO)N1C[C@H](C)[C@@H](CN(C)Cc2ccc(C(F)(F)F)cc2)Oc2ccc(NS(=O)(=O)c3ccc(Cl)cc3)cc2C1=O	none
C[C@@H]1CCCCO[C@H](CN(C)C(=O)C2CCCCC2)[C@H](C)CN([C@@H](C)CO)C(=O)c2cc(NC(=O)Nc3cccc4ccccc34)ccc2O1	T cruzi growth-1 inconclusive | T cruzi growth-2 105.2 | T cruzi growth-3 inactive | 3T3 cytotox inactive | 3T3 cytotox 2 inactive
COc1ccc(C#Cc2ccc([C@@H]3[C@@H](CO)N4CCCCN(Cc5ccccc5F)C[C@@H]34)cc2)cc1	none
C[C@@H]1CN([C@@H](C)CO)C(=O)c2cccc(NC(=O)Nc3ccc(C(F)(F)F)cc3)c2O[C@H]1CN(C)Cc1ccccc1	none
C[C@H]1CN([C@@H](C)CO)C(=O)c2cccc(NS(=O)(=O)c3cn(C)cn3)c2O[C@H]1CN(C)Cc1ccc(C(=O)O)cc1	none
COc1ccc(-c2cnc3c(c2)C(=O)N([C@H](C)CO)C[C@H](C)[C@@H](CN(C)C(=O)Cc2ccncc2)O3)cc1	T cruzi growth-1 111.9 | T cruzi growth-2 inactive | T cruzi growth-3 inactive | 3T3 cytotox inactive | 3T3 cytotox 2 inactive
C[C@@H]1CN([C@@H](C)CO)C(=O)c2cc(NC(=O)Nc3ccc4c(c3)OCO4)ccc2O[C@@H]1CN(C)S(=O)(=O)c1ccc(Cl)cc1	none
N#C[C@H]1N[C@@H](CO)[C@H]1c1ccc(C#Cc2ccccc2F)cc1	T cruzi growth-1 99.5 | T cruzi growth-2 102.8 | T cruzi growth-3 108.7 | 3T3 cytotox inactive | 3T3 cytotox 2 inactive
CC(C)C#Cc1ccc2c(c1)O[C@@H](CN(C)Cc1ccccn1)[C@@H](C)CN([C@H](C)CO)S2(=O)=O	none
COc1cccc(CN(C)C[C@@H]2OCc3cn(nn3)CCCC(=O)N([C@H](C)CO)C[C@@H]2C)c1	none (no result: C diff HTS)
C[C@@H]1CN([C@H](C)CO)C(=O)c2cc(N(C)C)ccc2O[C@@H](C)CCCCO[C@H]1CN(C)Cc1ccc(C(F)(F)F)cc1	T cruzi growth-1 119.9 | T cruzi growth-2 98.6 | T cruzi growth-3 113.4 | 3T3 cytotox inactive | 3T3 cytotox 2 106.0
Cc1ccccc1S(=O)(=O)N1CC(=O)N2[C@H](CO)[C@H](c3ccc(C#CC4CC4)cc3)[C@H]2C1	none (no result: T cruzi growth-1)
COc1ccccc1CNC(=O)C[C@H]1CC[C@H]2[C@H](COc3ccc(NS(=O)(=O)c4ccc(C)cc4)cc3C(=O)N2C)O1	none
CCCNC(=O)N1CC2(C1)[C@H](c1ccccc1)[C@H](CO)N2CC1CCCC1	none (no result: T cruzi growth-1)
CC(C)NC(=O)N1CCCCN2[C@H](CO)[C@@H](c3ccc(C#Cc4ccccc4)cc3)[C@@H]2C1	T cruzi growth-1 101 | T cruzi growth-2 107 | T cruzi growth-3 inactive | 3T3 cytotox inactive | 3T3 cytotox 2 105
COc1ccccc1C#Cc1ccc([C@@H]2[C@H]3CN(C(=O)C4CCC4)CCCCN3[C@H]2CO)cc1	T cruzi growth-1 97 | T cruzi growth-2 102 | T cruzi growth-3 inactive | 3T3 cytotox 56 | 3T3 cytotox 2 105
O=C(C[C@@H]1CC[C@@H](NS(=O)(=O)c2ccc(F)cc2)[C@H](CO)O1)NCc1ccncn1	none
C[C@@H]1CN([C@@H](C)CO)S(=O)(=O)c2ccc(-c3ccccc3F)cc2O[C@H]1CN(C)S(C)(=O)=O	none
Cc1noc(C)c1S(=O)(=O)N(C)C[C@@H]1OCCCC[C@H](C)Oc2ccc(NS(=O)(=O)c3ccccc3)cc2C(=O)N([C@H](C)CO)C[C@@H]1C	none
C[C@H]1CN([C@@H](C)CO)S(=O)(=O)c2ccc(-c3ccc(F)cc3)cc2O[C@H]1CN(C)C(=O)Nc1ccccc1F	T cruzi growth-1 inconclusive | T cruzi growth-2 110 | T cruzi growth-3 inactive | 3T3 cytotox 56 | 3T3 cytotox 2 55
CCCNC(=O)N(C)C[C@H]1Oc2ncc(C#Cc3ccccc3F)cc2C(=O)N([C@H](C)CO)C[C@H]1C	none
Cc1noc(C)c1S(=O)(=O)N(C)C[C@H]1OCc2ccccc2-c2ccccc2C(=O)N([C@@H](C)CO)C[C@@H]1C	none
C[C@@H]1CN([C@@H](C)CO)S(=O)(=O)c2ccc(-c3cccc(F)c3)cc2O[C@@H]1CN(C)C(=O)c1cccc(F)c1	none
